Results as given in the supplement of paper PMC11172423.
Values without a mark were called inactive.

Tests used:
[1] = tested on: Falciformispora senegalensis CBS197.79; test: growth relative to untreated control; higher = less inhibition, active = 20 or less
Procedure, shortened: (§1)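 For each test, a hyphal fragment suspension of M. mycetomatis MM55 or F. senegalensis CBS197.79 was prepared in colourless RPMI 1640 with L-glutamine and MOPS at 68–72% transmission at 660 nm. Exposure to compound at 100 or 25 µM ran for 7 days at 37 °C in 96-well plates, followed by viability reading with MTS (2 h, 490 nm) or resazurin (600 nm). Growth corresponds to metabolic activity relative to the untreated growth control after correction of both with a blank of medium and dye.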

[2] = tested on: Madurella mycetomatis MM55; test: as above
Procedure, shortened: as §1

| Compound | growth ([1]; 25 µM) | growth ([1]; 100 µM) | growth ([2]; 25 µM) | growth ([2]; 100 µM) |
| --- | --- | --- | --- | --- |
| CCN1CCN(Cc2ccc(Nc3ncc(F)c(-c4cc(F)c5nc(C)n(C(C)C)c5c4)n3)nc2)CC1 | 101% | 105% | 80.5% | 85.2% |
| O=C(NCCCNc1nc(Nc2ccc(N3CCOCC3)cc2)ncc1C1CC1)C1CCC1 | 93.4% | 95% | 101% | 72.1% |
| CC(=O)c1nn(-c2c(Cl)cc(C(F)(F)F)cc2Cl)c(N)c1S(C)=O (configuration not stated) | 94.6% | 83.2% | 119% | 107% |
| NC(=O)c1nc(F)cnc1O | 114% | 102% | 83.1% | 84.1% |
| FC(F)(F)c1cc(Cl)cc(Nc2nc3cnc(NCC4CC4)nc3n2C2CCNCC2)c1 | 95% | 17.6% (active) | 53.7% | 4.76% (active) |
| COc1ccc(-c2nn3c(-c4ccco4)nnc3s2)cc1OC | 104% | 96% | 97% | 55.2% |
| O=C(c1ccc(Nc2nccc(-c3ccc(Cl)cc3)n2)cc1)N1CCS(=O)(=O)CC1 | 80.5% | 98.8% | 76.8% | 81.3% |
| Cc1cc(Cl)ccc1NC(=S)N(C)C | 98.6% | 88.2% | 106% | 147% |
| COc1ccc(CCN(Cc2cccs2)C(=O)c2cc3sccc3n2C)cc1OC | 97.9% | 113% | 5.66% (active) | 31.3% |
| CCOC(=O)C1=C(CC)NC2=C(C(=O)CC(C)(C)C2)C1c1ccc(Br)cc1 (configuration not stated) | 82.3% | 87% | 106% | 73.2% |
| CC(C)C(=O)OCC(=O)[C@@]12OC(C3CCCCC3)O[C@@H]1C[C@H]1[C@@H]3CCC4=CC(=O)C=C[C@]4(C)[C@H]3[C@@H](O)C[C@@]12C (some centres not stated) | 109% | 105% | 75.3% | 90.7% |
| c1ccc(-c2ccnc(C3CCN(CC45CNCC4C5)CC3)n2)cc1 (configuration not stated) | 82.4% | 91.2% | 71.4% | 134% |
| OB(O)O | 90.6% | 104% | 98.7% | 163% |
| O=C(Nc1ncccc1O)c1ccc(N2CCOCC2)nc1 | 90% | 81.4% | 92.8% | 95.8% |
| Cc1nn(C2CCS(=O)(=O)C2)c(C)c1C1Nc2ccccc2C(=O)N1Cc1ccc2c(c1)OCO2 (configuration not stated) | 84.3% | 93.6% | 82.2% | 91.4% |
| O=C(CCCN1CCC(O)(c2ccc(Cl)cc2)CC1)c1ccc(F)cc1 | 103% | 14.2% (active) | 76.2% | 4.14% (active) |
| COC(=O)N[C@H](C(=O)N1CCC[C@H]1c1ncc(-c2ccc(-c3ccc(-c4cnc([C@@H]5CCCN5C(=O)[C@@H](NC(=O)OC)C(C)C)[nH]4)cc3)cc2)[nH]1)C(C)C | 114% | 99.8% | 82.5% | 85.6% |
| Clc1ccc2c(N3CCN(CCCN4CCN(c5ccnc6cc(Cl)ccc56)CC4)CC3)ccnc2c1 | 104% | 101% | 95.9% | 86.7% |
| c1cc(N2CCC(CN3CCOCC3)CC2)c2sccc2n1 | 79% | 32.1% | 90.4% | 31.4% |
| CC(C)C[C@H](NC(=O)[C@H](Cc1ccccc1)NC(=O)c1cnccn1)B(O)O | 103% | 93.7% | 113% | 85.1% |
| CCCCN(CCCC)CCC(O)c1cc2c(Cl)cc(Cl)cc2c2cc(C(F)(F)F)ccc12 (configuration not stated) | 98.2% | 106% | 75.6% | 77.3% |
| CN(C)CCCN1C(=O)c2[nH]nc(-c3ccc(Cl)cc3O)c2C1c1ccc(Cl)cc1 (configuration not stated) | 83.3% | 25.4% | 68% | 6.84% (active) |
| CCCC(CCC)C(=O)O | 112% | 106% | 76% | 79.4% |
| NS(=O)(=O)c1cc2c(cc1Cl)NC=NS2(=O)=O | 103% | 103% | 108% | 96.2% |

| Compound | growth ([1]; 25 µM) | growth ([1]; 100 µM) | growth ([2]; 25 µM) | growth ([2]; 100 µM) |
| --- | --- | --- | --- | --- |
| CC1(C)CCC(CO)(NC(=O)c2cc3c(F)cc(F)cc3[nH]2)CC1 | 93.1% | 93.5% | 28.6% | 6.07% (active) |
| Cn1ccnc1SCC(=O)Nc1ccc(C(=O)Nc2ncccc2O)cc1 | 87.2% | 79.4% | 102% | 64.9% |
| CO[C@H]1C[C@@H]2CC[C@@H](C)[C@@](O)(O2)C(=O)C(=O)N2CCCC[C@H]2C(=O)O[C@H]([C@H](C)C[C@@H]2CC[C@@H](O)[C@H](OC)C2)CC(=O)[C@H](C)/C=C(\C)[C@@H](O)[C@@H](OC)C(=O)[C@H](C)C[C@H](C)/C=C/C=C/C=C/1C | 103% | 105% | 120% | 69.3% |
| Cc1cccc(Nc2nccc(-c3cccc(C#N)c3)n2)c1 | 80.6% | 89.8% | 84.1% | 49.1% |
| c1cc(-c2n[nH]c3ccc(-c4n[nH]c(C5CCCN5)n4)cc23)ccc1CNC1CC1 (configuration not stated) | 88.8% | 84.8% | 70.2% | 31.7% |
| CS(=O)(=O)NC1CCN(C(=O)c2ccc(Nc3nccc(-c4cc(Cl)cc(C(F)(F)F)c4)n3)cc2)C1 (configuration not stated) | 93.2% | 82.5% | 122% | 95.4% |
| FC(F)(F)c1cc(Cl)cc(Nc2nc3cnc(NC4CCC4)cc3[nH]2)c1 | 70.6% | 10.8% (active) | 109% | 27% |
| O=S(=O)(NCC1(O)CCOc2ccccc21)c1ccccc1F (configuration not stated) | 85.9% | 113% | 101% | 102% |
| CCCN1CCC=C(c2cc(-c3ccc(C)cc3)no2)C1 | 103% | 16.5% (active) | 92.6% | 4.88% (active) |
| CC(N)CCn1c(Nc2cc(Cl)cc(C(F)(F)F)c2)nc2cnc(NC(C)(C)C)nc21 (configuration not stated) | 19.4% (active) | 12.8% (active) | 6.25% (active) | 5.86% (active) |
| CCN(CC)C(=O)/C(C#N)=C/c1cc(O)c(O)c([N+](=O)[O-])c1 | 99% | 99.4% | 107% | 91.8% |
| COc1ccc2cc1Oc1ccc(cc1)C[C@H]1c3cc(c(OC)cc3CCN1C)Oc1c(OC)c(OC)cc3c1[C@H](C2)N(C)CC3 | 33.4% | 20.6% | 3.29% (active) | 3.62% (active) |
| OC[C@H]1NC[C@H](O)[C@@H](O)[C@H]1O | 94.7% | 100% | 101% | 91.1% |
| COc1ccc2c(c1)c(CC(=O)O)c(C)n2C(=O)c1ccc(Cl)cc1 | 111% | 104% | 79.7% | 80.8% |
| Cc1nn(C)c(Oc2ccccc2)c1C=NOCc1ccc(C(=O)OC(C)(C)C)cc1 | 95% | 89% | 83.5% | 102% |
| C[C@@H](C1CCCCC1)n1c(-c2cc3c(cc2Br)OCO3)nc2cc(C(=O)Nc3ccc(C#N)cc3)ccc21 | 106% | 102% | 109% | 89% |
| Cc1ncc([N+](=O)[O-])n1CC(C)O (configuration not stated) | 93.4% | 100% | 120% | 128% |
| C[C@H](NC(=O)c1cc2cccc(F)c2[nH]1)c1ccccc1 | 100% | 90.3% | 26.9% | 6.74% (active) |
| CCOc1ccc(-c2ccnc(Nc3cncc(OC)c3)n2)cc1C#N | 100% | 86.8% | 88.5% | 68.7% |
| Nc1nonc1-c1nc2c(-c3cccc(Cl)c3)nccc2n1CCCNC(=O)Cc1ccc(Cl)cc1 | 90% | 110% | 80.5% | 121% |
| CC(N)CCn1c(Nc2cc(Cl)cc(C(F)(F)F)c2)nc2cnc(NC3CCCC3)nc21 (configuration not stated) | 10.9% (active) | 17.2% (active) | 11.2% (active) | 7.25% (active) |
| CCOC(=O)NCCOc1cnn(Cc2ccccc2)c(=O)c1 | 91.1% | 101% | 100% | 97.3% |
| CC(C)c1nc(CN(C)C(=O)N[C@H](C(=O)N[C@@H](Cc2ccccc2)C[C@H](O)[C@H](Cc2ccccc2)NC(=O)OCc2cncs2)C(C)C)cs1 | 101% | 104% | 74.1% | 82.2% |
| Cc1ccc(C)c2sc(N(CCCn3ccnc3)C(=O)c3ccco3)nc12 | 38.5% | 30% | 5.97% (active) | 7.8% (active) |
